Bioassay records (PubChem)
Shown is part of a subset that was picked to be rich in hits.
APEX1 inh = inhibitors of human APE1 endonuclease; AID 2517; P27695; 350,000 compounds, 0.35% hits; Potency, µM (highest dose often 65.8 µM), for inactives: top-dose activity change, negative = inhibition, most hits filed as inhibitors; recombinant APE1, TAMRA/BHQ-2 abasic DNA cleavage fluorescence;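 also: plate controls were vehicle for no effect and reference inhibitor for full effect; nearly all actives have a fitted effect of over 55% in size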
Target sequence (P27695 whole entry, looked up): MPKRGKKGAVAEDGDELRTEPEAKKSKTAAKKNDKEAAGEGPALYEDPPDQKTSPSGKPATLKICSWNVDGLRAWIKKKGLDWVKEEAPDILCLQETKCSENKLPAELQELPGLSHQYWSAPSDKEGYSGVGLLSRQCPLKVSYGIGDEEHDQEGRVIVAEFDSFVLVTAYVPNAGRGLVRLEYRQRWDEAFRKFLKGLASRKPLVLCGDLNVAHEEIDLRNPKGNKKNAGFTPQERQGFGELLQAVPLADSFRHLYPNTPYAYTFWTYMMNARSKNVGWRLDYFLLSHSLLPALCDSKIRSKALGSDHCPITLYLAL
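Measures dequenching upon AP-site incision of a 5'-TAMRA/3'-BHQ-2 THF-containing duplex, 50 nM; human APE1 0.75 nM after 15 min room-temperature exposure to compound; kinetic three-point read at one-minute spacing.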
JMJD2E inh = JMJD2E (human) inhibition; B2RXH2; JMJD2E catalytic domain, FDH-coupled NADH fluorescence (FDH is formaldehyde dehydrogenase); Potency, µM (top dose mostly 57.1 µM), for the others: at the top dose activity change, negative = inhibition, hits mostly inhibitors; 230,000 compounds, 1.6% hits; active = well fitted inhibition curve with a large enough effect, not every such curve was filed as active; inconclusive = small, poorly fitted or top-dose-only effect, or another doubt; inactive = no such curve, though single readings can be large or run the other way;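 also: 0% = wells with enzyme and -100% = buffer wells without enzyme; nearly all actives have a fitted effect of over 50% in size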
RECQ1 helicase = blocks DNA unwinding by human RECQ1; Potency, µM (top dose mostly 57.3 µM), for inactives: at the highest dose activity, negative = inhibition, actives largely listed as inhibitors; 240,000 compounds, 0.54% hits; RECQ1 DNA unwinding, red fluorescence kinetic read; AID 2549;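 also: plate controls were vehicle for no effect and no enzyme for full effect; nearly all actives have a fitted effect of over 30% in size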
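50 nM RECQ1T1 preincubated 15 min with compound in Tris pH 8.0 buffer with MgCl2, DTT, Tween-20 and 2.5 ug/ml poly(dI-dC); started with 200 nM TAMRA/BHQ-2 forked duplex and 2 mM ATP. Unwinding read as fluorescence (525/598 nm), two reads 2 h apart.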
L3MBTL1 inh-1 = blocks human L3MBTL1; 230,000 compounds, 0.66% hits; Potency, µM (doses to about 57.1 µM), for the others: at the top dose activity, negative = inhibition, most hits filed as inhibitors; AlphaScreen L3MBTL1–H3K9me1 peptide binding; Q9Y468; AID 485360; also: % is scaled to controls: 0 for no effect and ±100 for the full control effect; nearly all actives have a fitted effect of over 60% in size
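AlphaScreen proximity signal between nickel-chelate acceptor and streptavidin donor beads (final 10 ug/mL) reports binding of 50 nM L3MBTL1 to 75 nM biotin-H3 K9me1 peptide; complex incubated with compounds 30 min at room temperature; cefsulodin titration as control.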
RGS12 GoLoco inh = inhibitors of human Gai1-RGS12 GoLoco interaction (red fluorophore) | P63096 | Gai1:RGS12 GoLoco peptide FP, rhodamine, 10 min | Potency, µM (top dose mostly 61.6 µM), for inactives: top-dose activity, negative = inhibition, hits mostly inhibitors | 230,000 compounds, 0.44% hits; active = well fitted inhibition curve with a large enough effect, not every such curve was filed as active; inactive = no such curve, though single readings can be large or run the other way; also: % is scaled to controls: 0 for no effect and ±100 for the full control effect; nearly all actives have a fitted effect of over 30% in size
BLM inh = blocks DNA unwinding by human BLM helicase; Potency, µM (highest dose often 56.1 µM), without a hit: at the highest dose activity change, negative = inhibition, actives largely listed as inhibitors; recombinant BLM DNA unwinding, fluorescence dequenching; 350,000 compounds, 0.2% hits; P54132;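 also: plate controls were vehicle for no effect and no enzyme for full effect; nearly all actives have a fitted effect of over 35% in size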
L3MBTL1 inh-2 = validation of human L3MBTL1 methyl-lysine binding inhibitors | shares compounds with L3MBTL1 inh-1 | L3MBTL1 methyl-lysine binding inhibition, biochemical qHTS | Potency, µM, hits mostly inhibitors | 500 compounds, 91% hits | AID 540279; also: nearly all actives have a fitted effect of over 70% in size
AlphaScreen ctr2 = AlphaScreen signal inhibition, L3MBTL1 hit counter-screen; shares compounds with L3MBTL1 inh-1; AlphaScreen counterscreen, signal inhibition; Potency, µM (top dose mostly 57.1 µM), for the others: at the top dose activity change, negative = inhibition, most hits filed as inhibitors; 500 tested, under 10 active; AID 602224; also: 0% is about no effect
An asterisk follows results filed as active; i = inactive; ? = inconclusive; . = no result given; [ ] = another dose, or the depositor's remark. Unless noted, calls follow the shape of the dose curve; as a rule, active = well fitted curve in the direction sought with a large enough effect; inconclusive = small, poorly fitted or top-dose-only effect, or another doubt; inactive = no such curve, though single readings can be large; an effect the other way counts as inactive or inconclusive. Potency is read from the fitted curve at half-maximal effect.

SMILES	APEX1 inh	JMJD2E inh	RECQ1 helicase	L3MBTL1 inh-1	RGS12 GoLoco inh	BLM inh	L3MBTL1 inh-2	AlphaScreen ctr2
Oc1[nH]c2ccccc2c1N=NC(=S)N1CCOCC1	-6.1%	?	i	28.2µM*	-2.8%	-6.8%	21.2*	?
COc1cc(OC)c(C(=O)NCc2nc(-c3ccccc3)no2)cc1OC	.	.	.	.	.	-1.5%	.	.
CC(=O)Nc1ccc(C(=O)/C=C/c2ccco2)cc1	-1.8%	?	6.4%	31.6µM*	14.8%	-4.6%	9.47*	-10.4%
Cc1sc(NC(=O)c2sc3nc4c(C)cccc4cc3c2N)c(C#N)c1C	-1.5%	?	i	17.8µM*	115.9%	?	6.7*	-2.1%
O=C(Oc1ccccc1F)c1ccc2c(=O)n3c(nc2c1)CCC3	17.8%	.	.	35.5µM*	.	.	?	8.8%
Cc1cccc2cc3c(N)c(C#N)sc3nc12	-11.7%	0.1%	-11.1%	28.7%	12.8%	-1.4%	.	.
CC1=NOC(=O)/C1=C\c1ccc(-c2ccc(Br)cc2C(=O)O)o1	3.1%	?	-15.1%	22.4µM*	-4.9%	-1.9%	26.7*	1.5%
CNC[C@@H](SC)c1ccc(O)c(O)c1	.	.	.	.	6.9%[14.2 µM]	.	.	.
CCCCCOc1ccc(C2NC(=O)NC2=O)cc1 (stereo not drawn)	-9.9%	-7.5%	-11.2%	4.1%	1.4%	-10.4%	.	.
Cc1ccc(OCC(=O)c2c(N)n(C)c(=O)n(C)c2=O)c([N+](=O)[O-])n1	15µM*	.	.	7.94µM*	.	.	0.844*	?
O=c1cc(OCc2ccccc2)cc[nH]1	11.2%	.	.	28.2µM*	.	.	5.97*	-20.5%
Cc1ccc(NC(=S)N/N=C/c2ccc([N+](=O)[O-])s2)cc1	16.3%	0.1%	-0.6%	?	134.7%	-11.1%	.	.
Cc1ccc(S(=O)(=O)N2CCN(C(=O)c3cc4c(s3)CCCC4)CC2)cc1	1.7%	.	.	0.2%	.	.	.	.
Cc1ccc(CN2C(=O)N/C(=C\c3cccn3-c3cccc(C(=O)O)c3)C2=O)cc1	15.9%	0.2%	-3.2%	2.51µM*	10.1%	-6.0%	2.67*	-20.3%
O=C1c2cccc3c([N+](=O)[O-])ccc(c23)C(=O)N1c1ccc(Cl)cn1	-3.4%	-10.9%	-5.1%	-10.7%	-6.6%	0.5%	.	.
